# KB-V1 cytotox = qHTS assay for MDR1-selective chemotherapeutics: Primary screen using the drug-selected MDR subline cells KB-V1; KB-V1 MDR cells viability, CellTiter-Glo, 72 h; Potency, µM (top dose mostly 46.1 µM), most hits filed as cytotoxic; hit rate 3.4% among 400,000; AID 1347076, 2019; note: nearly all actives have a fitted effect of over 60% in size
#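 Cytotoxicity via CellTiter-Glo luminescence after 72 h compound exposure at 37 degrees C. Cells: drug-selected KB-V1 line, DMEM phenol-red free plus 10% FBS. Compounds tested at multiple concentrations; normalized data fitted to concentration-effect curves.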
# RORgamma inh = qHTS for inhibitors of ROR gamma transcriptional activity; Nuclear receptor ROR-gamma (Mus musculus), P51450; Drosophila S2 Gal4-RORgamma UAS-luciferase reporter, 20 h; Potency, µM (highest dose often 53.6 µM), actives largely listed as inhibitors; hit rate 5.4% among 310,000; AID 2551, 2010; note: nearly all actives have a fitted effect of over 60% in size
# Target sequence (P51450 whole entry, looked up, the tested form may be a part): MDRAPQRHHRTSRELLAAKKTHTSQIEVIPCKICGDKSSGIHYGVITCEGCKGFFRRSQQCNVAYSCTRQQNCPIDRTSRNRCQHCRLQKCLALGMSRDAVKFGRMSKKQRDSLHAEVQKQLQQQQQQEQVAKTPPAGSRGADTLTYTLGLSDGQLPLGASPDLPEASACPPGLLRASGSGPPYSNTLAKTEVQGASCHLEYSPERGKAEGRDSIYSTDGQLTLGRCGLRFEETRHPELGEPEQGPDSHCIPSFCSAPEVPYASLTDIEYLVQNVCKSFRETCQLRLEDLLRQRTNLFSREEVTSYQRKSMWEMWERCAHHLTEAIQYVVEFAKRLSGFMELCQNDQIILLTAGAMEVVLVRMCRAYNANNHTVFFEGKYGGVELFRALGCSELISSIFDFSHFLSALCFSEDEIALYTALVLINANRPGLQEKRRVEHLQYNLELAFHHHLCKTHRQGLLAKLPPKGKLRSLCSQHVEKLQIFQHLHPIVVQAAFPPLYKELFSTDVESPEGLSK
#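 Luciferase reporter read in Schneider cells carrying Gal4-RORγ (mouse) and UAS-Photinus luciferase; cells given compound 1 h before 700 uM copper sulfate induction, then incubated 20 h at ambient temperature.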
# SW480 rerep = A quantitative high throughput screen for small molecules that induce DNA re-replication in SW480 colon adenocarcinoma cells | SW480 DNA re-replication, Hoechst DNA content imaging, 48 h | Potency, µM (doses to about 46.1 µM), actives largely listed as activators | hit rate 1.8% among 340,000 | AID 624297, 2012; note: nearly all actives have a fitted effect of over 55% in size
#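 Per well, 250 cells were exposed to pinned compound for 48 hr. Nuclear DNA was visualised with Hoechst (40 min, 37 C) and total object intensity recorded by fluorescence scanning.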
# KB-3-1 tox = qHTS assay for MDR1-selective chemotherapeutics: Primary screen using the parental adenocarcinoma cell KB-3-1; KB-3-1 viability, CellTiter-Glo ATP luminescence, 72 h; Potency, µM (series often up to 46.1 µM), most hits filed as cytotoxic; AID 1347075, 2019; hit rate 1.4% among 400,000; note: nearly all actives have a fitted effect of over 60% in size
#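 KB-3-1 parental drug-naive adenocarcinoma cells in DMEM/10% FBS, incubated 72 h at 37 C with pin-transferred compounds across a concentration series. Viability by CellTiter-Glo luminescence; concentration-response curves fitted after normalization.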
# MCF10A rereplic = A quantitative high throughput screen for small molecules that induce DNA re-replication in MCF 10a normal breast cells. MCF 10A DNA re-replication, Hoechst nuclear intensity, 48 h. Potency, µM (titrated, usually from 46.1 µM), actives largely listed as activators. hit rate 2.9% among 350,000. AID 624296, 2012; note: nearly all actives have a fitted effect of over 50% in size
# Gal4-VP16 FLuc = VP16 counterscreen qHTS for inhibitors of ROR gamma transcriptional activity; Drosophila S2 Gal4-VP16 UAS-luciferase, luminescence, 20 h; Potency, µM (highest dose often 53.6 µM), usual class: inhibitors; AID 2546, 2010; hit rate 3.5% among 310,000;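 note: Gal4-VP16 expression switched on by copper sulfate through the metallothionein promoter; nearly all actives have a fitted effect of over 50% in size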
# Hits are given with their value; n = inactive; u = inconclusive; x = no result given; ! = not active in a repeat; [ ] = another dose, or the depositor's remark. The list is not random: actives were taken first. Their share in the collection is about 10%. Calls come from the whole dose curve; as a rule, active = well fitted curve in the direction sought with a large enough effect; inconclusive = small, poorly fitted or top-dose-only effect, or another doubt; inactive = no such curve, though single readings can be large; an effect the other way counts as inactive or inconclusive.
SMILES,KB-V1 cytotox,RORgamma inh,SW480 rerep,KB-3-1 tox,MCF10A rereplic,Gal4-VP16 FLuc
CC(C)n1nnnc1C1c2ccccc2C(=O)N1Cc1ccccc1 (stereo not given),n,x,x,n,x,x
CCCn1c(=S)[nH]c2cc(C(=O)NCc3ccccc3OC)ccc2c1=O,n,x,x,n,x,x
CCCCC(=O)N(c1ccc2oc(C)c(C(C)=O)c2c1)S(=O)(=O)c1ccc(F)cc1C,n,x,x,n,x,x
COc1ccc(-c2nnc3n2N=C(c2c(OC)cccc2OC)CS3)cc1,x,n,x,x,x,n
Cc1nn(-c2ccccc2)c(Cl)c1/C=N/NC(N)=O,2.06µM,n,u,u,n,n
CC(C)(C)OC(=O)N1CCC(c2c(C(=O)NCc3cccc(Cl)c3)cnn2-c2ccc(F)cc2)CC1,n,x,x,u,x,x
CCn1nc(C)c(C(=O)Nc2cc(Oc3ccc(Cl)cc3)cc([N+](=O)[O-])c2)c1C,u,n,u,n,8.2µM,n
NC(=S)C1COc2ccccc2O1 (stereo not given),n,13µM,u,n,u,n
COC(=O)C1=C(C)NC(=O)NC1c1ccc(N2CCC(c3ccccc3)=N2)cc1 (stereo not given),u,n,2.1µM,n,5.2µM,n
CCOC(=O)C1CCN(c2ncnc3c2cnn3-c2ccc(Cl)cc2)CC1,n,1.41µM,n,n,n,u
N=c1c(C(=O)NCC2CCCO2)cc2c(=O)n3ccccc3nc2n1Cc1ccccc1Cl (stereo not given),n,n,21µM,u,3.3µM,n
COc1ccc2nc(C)cc(N/N=C/c3cccc(OC)c3O)c2c1,u,u,u,n,u,11µM
CC(=O)N1CCCc2cc(S(=O)(=O)N3CCN(c4ccc(F)cc4)CC3)ccc21,n,x,x,n,x,x
O=c1nc(Nc2cccc(Cl)c2)oc2cc(Cl)oc(=O)c12,u,n,n,n,16.4µM,n
Cc1ccc(Cl)cc1NC(=S)N1CCCCCC1,n,10µM,n,n,n,u
CCS(=O)(=O)CCSc1nc2ccccc2s1,n,n,n,n,n,n
CN(C)CCCNc1cc(N2CCN(C3CCCCC3)CC2)c2noc3c2c1C(=O)c1ccccc1-3,u,x,x,n,x,x
Nc1ccncc1N,u,n,u,21µM,u,n
Cn1c(/C(C#N)=C(\O)c2ccc(Cl)s2)nc2ccccc21,n,2µM,n,n,n,4.47µM
CC1=NN(C(=O)COc2ccccc2C)C(O)(c2ccc(Cl)cc2)C1 (stereo not given),13µM,14µM,n,n,n,7.9µM
COc1cc(Nc2nc(-c3ccccc3)c3cc(C)ccc3n2)cc(OC)c1OC,21µM,n,n,u,u,n
Cn1nc(C(F)(F)F)c(-c2ccc(F)cc2)c1NC(=O)c1ccco1,n,n,n,n,n,n
CCN(CC)CCNC(=O)c1ccc(NC(=O)c2ccccc2-c2ccc(C(F)(F)F)cc2)cc1,n,u,u,n,20.6µM,u
Cc1ccc(C(N)=S)c(C)c1,n,20µM,n,n,n,u
COCCNC(=O)C(=O)Nc1ccc2c(c1)N(S(=O)(=O)c1cccs1)CCC2,u,x,2.6µM,u,u,x
SMILES,KB-V1 cytotox,RORgamma inh,SW480 rerep,KB-3-1 tox,MCF10A rereplic,Gal4-VP16 FLuc
COCCn1c(N)c(C(=O)NCc2cccs2)c2nc3ccccc3nc21,u,n,u,u,8.2µM,n
CC(=O)Nc1ccc(S(=O)(=O)NNC2=NS(=O)(=O)c3ccccc32)cc1,n,10µM,n,n,n,n
COc1ccc(-c2cc(C(=O)N3CCCc4ccccc43)no2)cc1,15µM,n,n,n,n,n
COc1ccc(-c2nnc3ccc(SC(C)C)nn23)cc1OC,21µM,x,x,n,x,x
Nc1nc(SCc2nc(-c3ccccc3)no2)[nH]c(=O)c1-c1ccccc1,18µM,n,n,n,n,n
Cn1cc([N+](=O)[O-])c(C(=O)Nc2ccn(C34CC5CC(CC(C5)C3)C4)n2)n1,15µM,n,u,4.6µM,u,n
COc1ccc(NC(=O)C2CCN(S(=O)(=O)c3ccc(N4CCCC4=O)cc3)CC2)cc1OC,n,n,n,n,n,n
CSc1nnc(-c2sc3cc(Cl)ccc3c2Cl)n1C,18µM,n,n,u,u,n
CCOC(=O)c1c(C)nc2sc(C(N)=O)c(N)c2c1-c1ccc(OC)cc1,u,n,n,n,n,n
COc1ccc(NC(=O)c2cnn(-c3ccccc3)c2C)cc1,u,u,n,n,n,n
COc1ccc(CN(Cc2nc3ccccc3c(=O)[nH]2)C(=O)NC2CCCCC2)cc1,n,12.6µM,n,n,n,u
N#Cc1ccccc1NC(=O)Nc1cccc(Cl)c1,n,n,n,n,n,n
O=c1[nH]c2cc3c(cc2cc1CN(Cc1ccccc1)Cc1nnnn1Cc1ccco1)OCCO3,23µM,u,u,n,n,n
O=C(c1ccc2c(=O)n(Cc3ccc4c(c3)OCO4)c(=S)[nH]c2c1)N1CCCCC1,n,u,n,n,n,n
COc1ccc(NC(=O)c2cc3ccccc3o2)c(OC)c1,n,x,x,n,x,x
N#Cc1cccc(NC(=O)N2CC[C@@]3(CCCN(C(=O)c4cnccn4)C3)C2)c1,x,n,x,x,x,n
Cc1ccc2cc(CN(CC(C)C)C(=O)C3CCCO3)c(=O)[nH]c2c1 (stereo not given),u,n,n,n,n,n
COc1cccc(-c2cnc3c(NC(C)=O)cc(-c4ccc(S(C)(=O)=O)cc4)cn23)c1,u,x,x,n,x,x
O=C1C(C=Nc2ccccc2)=C(O)c2ccccc21,n,u,n,n,n,11.2µM
CCCN1CCN(C(=O)c2ccc3[nH]c(C)c(C)c3c2)CC1,n,x,x,n,x,x
CC(C)(C)NC(=O)c1ccc(COc2ccc(Cl)cc2Cl)o1,13µM,u,n,u,u,n
O=C(Nc1ccccc1)C1=C[C@H](C2CCCCC2)C[C@H](OCc2ccc(CO)cc2)O1,n,n,n[9.22 µM],n,u,n
CCN1CCN(CC(=O)Nc2cc(S(=O)(=O)N(CC)c3ccccc3)ccc2Cl)CC1,n,x,u,n,20.6µM,x

# From PubChem BioAssay
